Reference: PubChem BioAssay (EPA / NIEHS)
“And” between values parts separate entries of the source, which are not always exact repeats. Equal values may be shown once. Some compounds were tested as several samples or in several runs, with calls that do not always agree. The source made the active and inactive calls. Rule for the calls: active = hit-call score of the fitted dose curve at least 0.9, where 1 is the maximum; inactive = score below 0.9.

Legend:
[1] = read-out: Plasminogen activator inhibitor-1 (PAI1), SERPINE1 (gene 5054); assay: BSK_MyoF_PAI1: BioMAP Diversity Plus: MyoF Assay for Plasminogen activator inhibitor-1 (PAI1) Biomarker Activity (AID 2284256); conditions: primary human lung fibroblasts
How it was run: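 In this multiplexed primary-cell system, fibroblasts from human lung received compound for 24 h before ELISA detection of PAI-1; overt toxicity was checked by SRB (0.1%, TCA-fixed, 560 nm) in parallel wells.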

CD69, CD69 (gene 969) = assay: BSK_IMphg_CD69: BioMAP Diversity Plus: IMphg Assay for CD69 Biomarker Activity (AID 2284257); conditions: primary human endothelial cells with macrophages
How it was run: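 Human venular endothelial cells co-cultured with macrophages; CD69 quantified by ELISA 24 h after compound addition. Activity fitted in the positive direction relative to DMSO baseline; cytotoxicity tracked in parallel cultures via SRB total-protein staining.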

[2] = read-out: Eotaxin 3, CCL26 (gene 10344); assay: BSK_BF4T_Eotaxin3: BioMAP Diversity Plus: BF4T Assay for Eotaxin 3 Biomarker Activity (AID 2284258); conditions: primary human bronchial epithelial cells with fibroblasts
How it was run: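 Co-culture of human bronchial epithelial cells and dermal fibroblasts, exposed to chemicals for 24 h versus DMSO. Eotaxin-3 quantified by ELISA; cytotoxicity checked in parallel cultures by sulforhodamine B total-protein staining.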

[3] = read-out: Monocyte Chemoattractant Protein-1 (MCP1), CCL2 (gene 6347); assay: BSK_BF4T_MCP1: BioMAP Diversity Plus: BF4T Assay for Monocyte Chemoattractant Protein-1 (MCP1) Biomarker Activity (AID 2284259); conditions: primary human bronchial epithelial cells with fibroblasts
How it was run: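 Co-culture of bronchial epithelial cells and dermal fibroblasts dosed with chemical; MCP-1 measured by ELISA 24 h later. Activity fitted in positive direction versus DMSO; cytotoxicity checked by SRB staining in parallel cultures.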

[4] = read-out: Intercellular Adhesion Molecule 1 (ICAM1), ICAM1 (gene 3383); assay: BSK_BF4T_ICAM1: BioMAP Diversity Plus: BF4T Assay for Intercellular Adhesion Molecule 1 (ICAM1) Biomarker Activity (AID 2284260); conditions: primary human bronchial epithelial cells with fibroblasts
How it was run: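 Co-culture of human bronchial epithelial cells and dermal fibroblasts exposed 24 h to chemical; cell-surface ICAM-1 quantified by ELISA. Parallel SRB total-protein staining assessed cytotoxicity; activity fitted relative to DMSO.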

[5] = read-out: Interleukin-8 (IL8), CXCL8 (gene 3576); assay: BSK_MyoF_IL8: BioMAP Diversity Plus: MyoF Assay for Interleukin-8 (IL8) Biomarker Activity (AID 2284261); conditions: primary human lung fibroblasts
How it was run: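 DMSO-normalised, upward-fitted IL-8 ELISA signal; human lung fibroblasts, 24 h chemical treatment.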

CD90, THY1 (gene 7070) = assay: BSK_BF4T_CD90: BioMAP Diversity Plus: BF4T Assay for CD90 Biomarker Activity (AID 2284262); conditions: primary human bronchial epithelial cells with fibroblasts
How it was run: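 Co-culture of human bronchial epithelial cells and dermal fibroblasts, 24 h compound exposure. Cell-surface CD90 measured by ELISA relative to DMSO; parallel SRB total-protein staining for cytotoxicity.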

[6] = read-out: Interleukin-8 (IL8), CXCL8 (gene 3576); assay: BSK_BF4T_IL8: BioMAP Diversity Plus: BF4T Assay for Interleukin-8 (IL8) Biomarker Activity (AID 2284263); conditions: primary human bronchial epithelial cells with fibroblasts
How it was run: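 Human bronchial epithelial cells with dermal fibroblasts co-culture; IL-8 measured by ELISA 24 hours after dosing, fitted vs DMSO. Cytotoxicity tracked in parallel cultures by SRB total-protein staining.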

[7] = read-out: Interleukin-1 alpha (IL1a), IL1A (gene 3552); assay: BSK_BF4T_IL1a: BioMAP Diversity Plus: BF4T Assay for Interleukin-1 alpha (IL1a) Biomarker Activity (AID 2284264); conditions: primary human bronchial epithelial cells with fibroblasts
How it was run: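 Human bronchial epithelial cells co-cultured with dermal fibroblasts, dosed and read at 24 h. Secreted/surface IL-1α quantified by ELISA; gain-of-signal fitted relative to DMSO baseline. Parallel SRB total-protein staining tracked cytotoxicity.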

[8] = read-out: Macrophage Inflammatory Protein-1 Alpha (MIP1a), CCL3 (gene 6348); assay: BSK_IMphg_MIP1a: BioMAP Diversity Plus: IMphg Assay for Macrophage Inflammatory Protein-1 Alpha (MIP1a) Biomarker Activity (AID 2284255); conditions: primary human endothelial cells with macrophages
How it was run: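 Co-culture of human venular endothelial cells and macrophages exposed to compounds for 24 h; MIP-1a measured by ELISA relative to DMSO. Cytotoxicity assessed in parallel cultures by sulforhodamine B total-protein staining at 560 nm.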

Measured: AC50

FC(F)(F)C(F)(F)C(F)(F)C(F)(F)C(F)(F)CCI
inactive: [1] | CD69, CD69 (gene 969) | [2] | [3] | [4] | [5] | CD90, THY1 (gene 7070) | [6] | [7]
active: [2] 38.6 µM

FC(F)(F)C(F)(F)C(F)(F)C(F)(F)C(F)(F)C(F)(F)C(F)(F)C(F)(F)F
not listed: [8]
inactive: all other assays above

O=C(O)C(F)(OC(F)(F)C(F)(OC(F)(F)C(F)(F)C(F)(F)F)C(F)(F)F)C(F)(F)F (centres undefined)
not listed: [8]
inactive: all other assays above

O=C(Cl)C(F)(F)C(F)(F)C(F)(F)C(F)(F)C(F)(F)C(F)(F)C(F)(F)C(F)(F)F
inactive: [1] | [3] | [4] | [5] | CD90, THY1 (gene 7070) | [6]
active: [1] 30 µM | CD69, CD69 (gene 969) 55.1 µM and 33.8 µM and 45.9 µM | [2] 41.7 µM and 39.5 µM and 45.8 µM | [3] 45.5 µM | [7] 45.4 µM and 45.6 µM and 56.8 µM

O=C(O)C(F)(F)C(F)(F)C(F)F
inactive: all assays above

FC(F)(Br)C(F)(F)C(F)(F)C(F)(F)C(F)(F)C(F)(F)Br
inactive: all assays above

CCO[Si](CCC(F)(F)C(F)(F)C(F)(F)C(F)(F)C(F)(F)C(F)(F)F)(OCC)OCC
inactive: [8] | [1] | CD69, CD69 (gene 969) | [2] | [3] | [4] | [5] | CD90, THY1 (gene 7070) | [6] | [7]
active: CD69, CD69 (gene 969) 0.26 µM

NC(=O)C(F)(F)C(F)(F)C(F)(F)C(F)(F)F
active: [3] 26.5 µM
inactive: [1] | CD69, CD69 (gene 969) | [2] | [3] | [4] | [5] | CD90, THY1 (gene 7070) | [6] | [7]

CC(C)(C)C(=O)CC(=O)C(F)(F)C(F)(F)C(F)(F)F
inactive: [1] | CD69, CD69 (gene 969) | [2] | [3] | [4] | [5] | CD90, THY1 (gene 7070) | [6] | [7]
active: [3] 49.9 µM

OCC(F)(F)C(F)(F)C(F)(F)F
not listed: [8]
inactive: all other assays above

FC(F)(F)C(F)(F)C(F)(F)N(C(F)(F)C(F)(F)C(F)(F)F)C(F)(F)C(F)(F)C(F)(F)F
inactive: [1] | CD69, CD69 (gene 969) | [2] | [3] | [4] | [5] | CD90, THY1 (gene 7070) | [6] | [7]
active: CD69, CD69 (gene 969) 1.09 µM

C=CC(=O)OCC(F)(F)C(F)(F)C(F)(F)C(F)(F)C(F)(F)C(F)(F)C(F)(F)F
inactive: all assays above

O=S(=O)(O)C(F)(F)C(F)(F)C(F)(F)C(F)(F)C(F)(F)C(F)(F)C(F)(F)F
active: [6] 10.4 µM
inactive: [8] | [1] | CD69, CD69 (gene 969) | [2] | [3] | [4] | [5] | CD90, THY1 (gene 7070) | [6] | [7]

O=C(O)C(F)(F)C(F)(F)C(F)(F)F
not listed: [8]
inactive: all other assays above

FC(F)(I)C(F)(F)C(F)(F)C(F)(F)I
active: CD69, CD69 (gene 969) 10.1 µM | [2] 57.1 µM and 50.6 µM | [3] 38 µM and 42.1 µM and 42.5 µM | [4] 45.7 µM and 47.8 µM and 51.6 µM | [5] 57.5 µM and 48 µM and 48.5 µM | [6] 45.6 µM and 51 µM and 55.6 µM | [7] 55.2 µM and 45.6 µM and 47.3 µM
inactive: [8] | CD69, CD69 (gene 969) | [2] | CD90, THY1 (gene 7070)

FC(F)(F)C(F)(F)CNCC(F)(F)C(F)(F)F
not listed: [1]
inactive: all other assays above

OCC(F)(F)C(F)(F)C(F)(F)C(F)F
inactive: all assays above
